Data on 51 molecules can be found in PubChem BioAssay AID504894 (National Center for Advancing Translational Sciences (NCATS), 2011).

SMILES strings stand for the structures. Screen size: about 330,000 compounds; fewer than 10 were called active. Not all results are given here. Values without a mark were called inactive. Calls follow the shape of the dose curve; as a rule, active = well fitted activation curve with a large enough effect; inconclusive = small, poorly fitted or top-dose-only effect, or another doubt; inactive = no such curve, though single readings can be large or run the other way.

The nature of the test: Activators of T cell receptors: qHTS campaign. Also: % of control where 0% means no effect. To be noted: primary human leukocytes, anti-CD3, IL-2 HTRF, 48 h; series mostly up to 9.22 µM; activation of IL-2 secretion: at the top concentration. An excerpt:
Normally activation of naive T cells requires two signals. 1. A signal through the T cell receptor (TCR) which provides antigen specificity to the response. 2. Signals through co-stimulatory molecules, which are necessary for proliferation, survival and cytokine production. In the absence of co-stimulatory signals T cells are not effectively activated, and may even be rendered anergic or unresponsive to subsequent signaling. This lack of costimulation has been shown in multiple model systems to be a major factor in the limited strength and effectiveness of anti-tumor T cell responses. The goal of this project is to identify small molecule compounds that will stimulate T cell activation in the presence of TCR signaling but in the absence of co-stimulatory signals, thereby allowing activation of naive T cells in the absence of co-stimulation. Identification of such compounds would have clear experimental and clinical applications in instances where desirable antigen-specific immune responses are not generated due to a lack of co-stimulation, for example in the generation of anti-tumor responses. In collaboration between the National Cancer Institute and NIH Chemical Genomics Center, a high-throughput amenable screen was developed to discover small molecules that co-stimulate and activate human T cell receptors. The screen will be carried out using a novel homogeneous time resolved fluorescence energy transfer (HTRF) assay to measure production of the cytokine IL-2 by activated T cells and will be tested against the NIH Molecular Libraries Small Molecule Repository (MLSMR). NIH Chemical Genomics Center [NCGC] NIH Molecular Libraries Probe Centers Network [MLPCN] MLPCN Grant: MH090820-01 Assay Submitter (PI): Richard Hodes, National Cancer Institute, NIH
Primary human leukocytes are incubated with a-CD3 beads and compounds for 48 hr. The amount of secreted IL-2 is then assayed with a HTRF IL-2 kit. The presence of IL-2 cytokine captures the detection reagents and brings the a-IL-2-K and a-IL-2-d2 into close proximity. Upon excitation with 320nm light, the europium cryptate is capable of transferring energy to acceptor molecules within close proximity, resulting in acceptor molecule emission at 665nm.
For orientation: In qHTS, concentration-response curves come from the screen itself.
As to `COc1cccc(CC(=NO)c2cccc(OC)c2)c1`, the “activation of IL-2 secretion” value is -1.64%. As for `CC(NC(=O)c1ccccc1)C(=O)Nc1ccccc1` (stereo unspecified), the “activation of IL-2 secretion” value is -0.854%. As to `COc1cc(/C=C/CNC[C@H]2O[C@@H](n3cnc(C(N)=O)n3)[C@H](O)[C@@H]2O)ccc1O`, the “activation of IL-2 secretion” value was 1.99%. As for `COc1cc2c(cc1OC)C(Cc1cc(OC)c(OC)cc1[N+](=O)[O-])=NCC2`, the figure is 5.72%; as for `Cc1ccc(-c2csc(C(C#N)=C(O)CN3CCN(C(=O)c4ccco4)CC3)n2)cc1`, 6.47%; as for `CN(C)c1ccc(CSc2ccccc2)cc1`, -1.78%. As for `COc1cc(C(=O)CCc2ccc3c(c2)OCO3)cc(OC)c1OC`, the figure is 8.7%; as for `O=c1[nH]c2c(c(=O)n1-c1ccccc1)CCO2`, -1.41%; as for `CN(C(=O)c1cccc(NC(=O)Cc2ccc(NC(=O)C3CCCN(C(=O)C4CCCC4)C3)cc2)c1)C1CCC1` (stereo unspecified), -4.37%. As for `CC(=O)c1cccc(-c2ccc(CN3C(CC(C)C)C(=O)N(Cc4cn(CC5CCCCC5)nn4)CCS3(=O)=O)cc2)c1` (stereo unspecified), the figure is 7.42%; as for `N#CCc1c[nH]c2ccc([N+](=O)[O-])cc12`, 10.7%. Take `O=c1c2ccccc2ncn1CCc1ccncc1`: the “activation of IL-2 secretion” value was -2.16%. As for `COc1cccc2c1C(=O)c1c(O)c3c(c(O)c1C2=O)CC(O)(C(C)=NNC(=O)c1ccc(Cl)c(Cl)c1)CC3OC1CC(N)C(O)C(C)O1` (stereo unspecified), the figure is 1.92%; as for `O=c1ccn([C@@H]2O[C@H](CNS(=O)(=O)c3cc4ccccc4s3)[C@@H](O)[C@H]2O)c(=O)[nH]1`, -47.4%. As to `CCCCN1CC(COCc2ccccc2)OCCS1(=O)=O` (stereo unspecified), the “activation of IL-2 secretion” value was -2.23%. As for `COc1ccc(OC)c(Cc2cnc3nc(N)nc(N)c3c2C)c1`, the figure is -1.86%. For `CCC1([N+](=O)[O-])COC(c2ccc(C(C)C)cc2)OC1` (stereo unspecified) the value was -4.78%; for `CC1C(C)N(C(=O)CCl)c2ccccc2N1C(=O)CCl` (stereo unspecified), -0.0701%; for `OCC(O)C1OCOC(C(O)CO)C1O` (stereo unspecified), 4.15%.

In the case of `CC1=CC(=NNS(=O)(=O)c2ccc([N+](=O)[O-])cc2)CC(C)(C)C1`, the “activation of IL-2 secretion” value is 7.06%. As for `C#CCOCCOCCOCCNc1nc(N2CCOCC2)nc(N2CCN(C(=O)[C@H](Cc3ccc(O)cc3)n3cc(CCO)nn3)CC2)n1`, the figure is -9.96%; as for `COc1ccc(Cl)cc1C=CC=Nc1ccc(S(N)(=O)=O)cc1`, 6.08%; as for `O=C(O)C(CCc1ccccn1)c1ccccc1` (stereo unspecified), 0.56%. As for `COc1ccc(C(=O)Nc2cccc(/C=C(/CCC(=O)O)c3nc4ccccc4s3)c2)cc1`, the figure is 5.18%; as for `O=[N+]([O-])c1ccc(NS(=O)(=O)c2ccccc2)c(Cl)c1`, 0.637%; as for `OC(COc1ccccc1)CN1CCN(c2cccc(Cl)c2)CC1` (stereo unspecified), 5.71%.

Regarding `COc1cc2c(cc1CNC[C@H]1O[C@@H](n3cnc(C(N)=O)n3)[C@H](O)[C@@H]1O)OCO2`, the “activation of IL-2 secretion” value was 15%.

With `CCc1nnc(NC(=O)c2cc(S(=O)(=O)N3CCN(CC)CC3)ccc2Cl)s1`, the “activation of IL-2 secretion” value was 2.5%. As for `O=C(NNc1nc(N2CCCC2)nc(N2CCCC2)n1)c1ccccc1`, the figure is -3.33%; as for `Nc1ccc2[nH]c(=S)sc2c1`, 6.49%; as for `CCCC(O)(c1ccccc1)C(c1ccccc1)c1ccccn1` (stereo unspecified), -4.1%.

`COc1ccc(Cl)cc1C=CC=NNC(=O)c1ccncc1`: the “activation of IL-2 secretion” value is -0.951%. As for `COc1cccc2oc(CCc3ccccc3)cc(=O)c12`, the figure is -2.9%; as for `Nc1ccc2c(c1)C(O)c1ccc(Cl)cc1-2` (stereo unspecified), 0.187%; as for `COc1ccc(CNCCCNCc2ccc(OC)c(OC)c2)cc1OC`, -0.561%. As to `O=S(=O)(Nc1ccc2ccccc2c1)N1CCCCC1`, the “activation of IL-2 secretion” value is 1.29%.

For `C[C@@H]1NS(=O)(=O)c2cc(Cl)ccc2O[C@@H]1c1ccccc1`, the “activation of IL-2 secretion” value is 0.528%. For the molecule `O=[N+]([O-])c1ccc(COc2ccccc2CN2CCOCC2)cc1`, the “activation of IL-2 secretion” value is -5.64%. As for `Cc1nc2ccccc2c(C(=O)O)c1-c1ccccn1`, the “activation of IL-2 secretion” value is -0.737%. `O=C1NC(=O)C(CCc2ccccc2)(c2ccccc2)N1` (stereo unspecified): the “activation of IL-2 secretion” value is -11.2%. As for `O=c1oc2ccccc2c(=O)c2ccccc12`, the “activation of IL-2 secretion” value was -4.64%. For the molecule `c1ccc(C(=NNc2nc3ccccc3s2)c2ccccn2)cc1`, the “activation of IL-2 secretion” value was -17.9%.

Consider `Cc1ccc(OCCNC(=O)c2cccc(S(=O)(=O)N3CCN(Cc4ccccc4)CC3)c2)cc1`, for which the “activation of IL-2 secretion” value was -0.64%. For `O=C(NCCc1ccccc1)c1c[nH]c2ccc(F)cc2c1=O` the value was 3.03%; for `CNN/C(N=Cc1ccc([N+](=O)[O-])s1)=N\S(=O)(=O)c1cc(C)c(Cl)cc1SCc1ccccc1`, 0.19%.

As to `O=C1OC(Cc2ccccc2)C(c2ccccc2)C1=O` (stereo unspecified), the “activation of IL-2 secretion” value is 0.207%. Take `COc1ccc(S(=O)(=O)N2CCc3ccccc32)cc1C(=O)Nc1cc(S(C)(=O)=O)ccc1Cl`: the “activation of IL-2 secretion” value is 4.1%. For `CN(O)C(=S)c1ccccc1` the value was 3.76%; for `CC(C)C[C@H]1CN([C@@H](CC(C)C)CN2CCC[C@@H]2CN2C(=O)C(=O)NC[C@@H]2Cc2ccccc2)C(=O)C(=O)N1CCc1ccccc1`, 3.01%; for `COc1cc(C2c3cc4c(cc3C(O)C3COC(=O)C23)OCO4)cc(OC)c1OC` (stereo unspecified), -6.83%. On to `Cc1cc(C)c(C=NNc2nc3c([nH]2)c(=O)n(C)c(=O)n3C)c(C)c1`, for which the “activation of IL-2 secretion” value is -2.46%.
